# The supplement of paper PMC4466140
# Molecular target: CaNbp2
# Experiment: SPOT peptide array binding signal intensity (averaged, normalized) (arbitrary units (background-subtracted, floor 0; scale differs between SH3 domains)); higher = stronger binding of the SH3 domain to the peptide
# Outline: (§1)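 Four yeast species supplied the SH3 domains, which were expressed as GST fusions in E. coli BL21(DE3) and purified on glutathione Sepharose. Incubation with cellulose membranes carrying synthetic 15-mer peptides, cysteines exchanged for serines, ran overnight at 4°C at 10 μg/ml in TBS-based blocking buffer. Binding signal is reported as normalized, background-subtracted spot intensity averaged over replicates, in arbitrary units not shared between domains.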
row,Binder,SPOT peptide array binding signal intensity
1,FIRKRAPTPPAPSRS,415

# Molecular target: CaRvs167
# Experiment: as above
# Outline: as §1
row,Binder,SPOT peptide array binding signal intensity
1,FIRKRAPTPPAPSRS,38.7

# Molecular target: CaRvs167-3
# Experiment: as above
# Outline: as §1
row,Binder,SPOT peptide array binding signal intensity
1,FIRKRAPTPPAPSRS,40.8

# Molecular target: CaSho1
# Experiment: as above
# Outline: as §1
row,Binder,SPOT peptide array binding signal intensity
1,FIRKRAPTPPAPSRS,158

# Molecular target: CaSla1-D1-D2
# Experiment: as above
# Outline: as §1
row,Binder,SPOT peptide array binding signal intensity
1,FIRKRAPTPPAPSRS,1780

# Molecular target: CaSla1-D3
# Experiment: as above
# Outline: as §1
row,Binder,SPOT peptide array binding signal intensity
1,FIRKRAPTPPAPSRS,7.75

# Molecular target: ScAbp1
# Experiment: as above
# Outline: as §1
row,Binder,SPOT peptide array binding signal intensity
1,FIRKRAPTPPAPSRS,256

# Molecular target: ScBbc1
# Experiment: as above
# Outline: as §1
row,Binder,SPOT peptide array binding signal intensity
1,FIRKRAPTPPAPSRS,99

# Molecular target: ScBem1-D1
# Experiment: as above
# Outline: as §1
row,Binder,SPOT peptide array binding signal intensity
1,FIRKRAPTPPAPSRS,27.5

# Molecular target: ScBzz1-D1
# Experiment: as above
# Outline: as §1
row,Binder,SPOT peptide array binding signal intensity
1,FIRKRAPTPPAPSRS,160

# Molecular target: ScBzz1-D2
# Experiment: as above
# Outline: as §1
row,Binder,SPOT peptide array binding signal intensity
1,FIRKRAPTPPAPSRS,53

# Molecular target: ScCyk3
# Experiment: as above
# Outline: as §1
row,Binder,SPOT peptide array binding signal intensity
1,FIRKRAPTPPAPSRS,46

# Molecular target: ScFus1
# Experiment: as above
# Outline: as §1
row,Binder,SPOT peptide array binding signal intensity
1,FIRKRAPTPPAPSRS,84.5

# Molecular target: ScHof1
# Experiment: as above
# Outline: as §1
row,Binder,SPOT peptide array binding signal intensity
1,FIRKRAPTPPAPSRS,5.25

# Molecular target: ScHse1
# Experiment: as above
# Outline: as §1
row,Binder,SPOT peptide array binding signal intensity
1,FIRKRAPTPPAPSRS,922

# Molecular target: ScLsb1
# Experiment: as above
# Outline: as §1
row,Binder,SPOT peptide array binding signal intensity
1,FIRKRAPTPPAPSRS,224

# Molecular target: ScLsb2
# Experiment: as above
# Outline: as §1
row,Binder,SPOT peptide array binding signal intensity
1,FIRKRAPTPPAPSRS,313

# Molecular target: ScLsb3
# Experiment: as above
# Outline: as §1
row,Binder,SPOT peptide array binding signal intensity
1,FIRKRAPTPPAPSRS,432

# Molecular target: ScLsb4
# Experiment: as above
# Outline: as §1
row,Binder,SPOT peptide array binding signal intensity
1,FIRKRAPTPPAPSRS,26

# Molecular target: ScMyo3
# Experiment: as above
# Outline: as §1
row,Binder,SPOT peptide array binding signal intensity
1,FIRKRAPTPPAPSRS,22

# Molecular target: ScMyo5
# Experiment: as above
# Outline: as §1
row,Binder,SPOT peptide array binding signal intensity
1,FIRKRAPTPPAPSRS,20.8

# Molecular target: ScNbp2
# Experiment: as above
# Outline: as §1
row,Binder,SPOT peptide array binding signal intensity
1,FIRKRAPTPPAPSRS,2260

# Molecular target: ScPex13
# Experiment: as above
# Outline: as §1
row,Binder,SPOT peptide array binding signal intensity
1,FIRKRAPTPPAPSRS,156

# Molecular target: ScRvs167
# Experiment: as above
# Outline: as §1
row,Binder,SPOT peptide array binding signal intensity
1,FIRKRAPTPPAPSRS,613

# Molecular target: ScSho1
# Experiment: as above
# Outline: as §1
row,Binder,SPOT peptide array binding signal intensity
1,FIRKRAPTPPAPSRS,866

# Molecular target: ScSla1-D1-D2
# Experiment: as above
# Outline: as §1
row,Binder,SPOT peptide array binding signal intensity
1,FIRKRAPTPPAPSRS,2370

# Molecular target: ScSla1-D3
# Experiment: as above
# Outline: as §1
row,Binder,SPOT peptide array binding signal intensity
1,FIRKRAPTPPAPSRS,29.8

# Molecular target: SpAbp1-D1
# Experiment: as above
# Outline: as §1
row,Binder,SPOT peptide array binding signal intensity
1,FIRKRAPTPPAPSRS,342

# Molecular target: SpBbc1
# Experiment: as above
# Outline: as §1
row,Binder,SPOT peptide array binding signal intensity
1,FIRKRAPTPPAPSRS,6.5

# Molecular target: SpBzz1-D1
# Experiment: as above
# Outline: as §1
row,Binder,SPOT peptide array binding signal intensity
1,FIRKRAPTPPAPSRS,770

# Molecular target: SpBzz1-D2
# Experiment: as above
# Outline: as §1
row,Binder,SPOT peptide array binding signal intensity
1,FIRKRAPTPPAPSRS,200

# Molecular target: SpCyk3
# Experiment: as above
# Outline: as §1
row,Binder,SPOT peptide array binding signal intensity
1,FIRKRAPTPPAPSRS,2

# Molecular target: SpHof1
# Experiment: as above
# Outline: as §1
row,Binder,SPOT peptide array binding signal intensity
1,FIRKRAPTPPAPSRS,116

# Molecular target: SpHof1-2
# Experiment: as above
# Outline: as §1
row,Binder,SPOT peptide array binding signal intensity
1,FIRKRAPTPPAPSRS,10.5

# Molecular target: SpHof1-3
# Experiment: as above
# Outline: as §1
row,Binder,SPOT peptide array binding signal intensity
1,FIRKRAPTPPAPSRS,567

# Molecular target: SpHse1
# Experiment: as above
# Outline: as §1
row,Binder,SPOT peptide array binding signal intensity
1,FIRKRAPTPPAPSRS,377

# Molecular target: SpLsb1
# Experiment: as above
# Outline: as §1
row,Binder,SPOT peptide array binding signal intensity
1,FIRKRAPTPPAPSRS,556

# Molecular target: SpLsb4
# Experiment: as above
# Outline: as §1
row,Binder,SPOT peptide array binding signal intensity
1,FIRKRAPTPPAPSRS,1130

# Molecular target: SpMyo1
# Experiment: as above
# Outline: as §1
row,Binder,SPOT peptide array binding signal intensity
1,FIRKRAPTPPAPSRS,24.5

# Molecular target: SpNbp2
# Experiment: as above
# Outline: as §1
row,Binder,SPOT peptide array binding signal intensity
1,FIRKRAPTPPAPSRS,75

# Molecular target: SpPex13
# Experiment: as above
# Outline: as §1
row,Binder,SPOT peptide array binding signal intensity
1,FIRKRAPTPPAPSRS,33

# Molecular target: SpRvs167
# Experiment: as above
# Outline: as §1
row,Binder,SPOT peptide array binding signal intensity
1,FIRKRAPTPPAPSRS,293

# Molecular target: SpSla1-D1-D2
# Experiment: as above
# Outline: as §1
row,Binder,SPOT peptide array binding signal intensity
1,FIRKRAPTPPAPSRS,19

# Molecular target: SpSla1-D3
# Experiment: as above
# Outline: as §1
row,Binder,SPOT peptide array binding signal intensity
1,FIRKRAPTPPAPSRS,4
